The whole screen tested about 52,000 compounds, of which about 4,300 (8.3%) were called active. No stated cut-off is given here; in the data, active means survival mostly below about 52% (no sharp cut-off); inactive means mostly above about 56%. Shown is part of a subset that was picked to be rich in actives.

The subject of this assay is DeltatarO mutant. As to the kind of experiment: S. aureus survival, RN4220 and DeltatarO strains – OD600, teichoic acid synthesis inhibitors, primary screen (AID 463173). The conditions noted are these: S. aureus RN4220 wild type/DeltatarO growth, OD600, 18 h, active compounds read low, screened at 18.75 µg/mL (by protocol).
As to `CCc1ccc(NC(=O)c2sc3nc(C)c(Cl)c(C)c3c2NC(=O)c2ccccc2OC)cc1`, the survival is 130% (inactive).

On to `Cc1ccc(NC(=O)CN2C(=O)COc3ccc(S(=O)(=O)N4CCCCCC4)cc32)cc1Cl`, for which the survival was 67% (inactive).

Consider `O=C(CSc1nc2c([nH]c3ccccc32)c(=O)n1-c1ccccc1F)Nc1cccc(C(F)(F)F)c1`, for which the survival was 74% (inactive).

With `CCN(CC)S(=O)(=O)c1nnc(NC(=O)COc2cccc(C)c2)s1`, the survival was 94% (inactive).

Turning to `COc1cccc(N2CC(NC(=O)c3cccc(OC)c3OC)CC2=O)c1` (stereo not drawn), the survival was 115% (inactive).

As for `CCC(=O)n1nc(-c2ccccc2)nc1N`, the survival is 104% (inactive).

For `Cc1ccc(Cn2ccnc2SCC(=O)NCc2ccc(F)cc2)cc1`, the survival is 101% (inactive).

For the compound `CCOc1ccc(CNC(=O)c2ccc3c(c2)nc2n3CCOC2)cc1`, the survival is 90% (inactive).

Regarding `CCc1ccc(OCC(=O)Nc2cc3oc4ccccc4c3cc2OC)c(Br)c1`, the survival is 123% (inactive).

On to `Cc1cc(C)c2oc(-c3ccc(C)c(NC(=O)/C=C/c4ccco4)c3)nc2c1`, for which the survival is 45% (active).

In the case of `CC(C)C(c1nnnn1C1CCCC1)N1CCN(C(=O)c2ccco2)CC1` (stereo not drawn), the survival is 86% (inactive).

Turning to `Cc1ccc(CNC(=O)c2nc(SCc3cccc(C)c3)ncc2Cl)cc1`, the survival is 117% (inactive).

As for `CCOC(=O)Nc1ccc2c(c1)OCO2`, the survival was 79% (inactive).

Turning to `Cn1c(SCc2ccc(F)cc2)nc2ccc(C(=O)NCc3cccc(Cl)c3)cc21`, the survival is 56% (active).

For the compound `CCOc1ccccc1NS(=O)(=O)c1ccc(N2CCCCS2(=O)=O)cc1`, the survival is 97% (inactive).

For the compound `Cc1ccc(/C=C/c2onc(C)c2S(=O)(=O)N2CCC(C(=O)Nc3ccccc3C(F)(F)F)CC2)cc1`, the survival was 75% (inactive).

Regarding `O=S(=O)(c1ccc(Cl)cc1)c1nc(-c2ccccc2Br)oc1N1CCOCC1`, the survival is 59% (inactive).

Turning to `COc1ccc(Cl)cc1NC(=O)Cn1c(=O)n(Cc2nc(C)no2)c(=O)c2ccccc21`, the survival is 83% (inactive).

As for `Cc1ccc(CSc2ncc(Cl)c(C(=O)Nc3sc4c(c3C(N)=O)CCCC4)n2)cc1`, the survival was 105% (inactive).

For the compound `Cc1ccc(-n2c(=O)c3sccc3n(Cc3cc(=O)n4ccccc4n3)c2=O)cc1`, the survival was 63% (active).

For the compound `Cc1cc(C)cc(N2CC(c3nc(-c4cccc(Cl)c4)no3)CC2=O)c1` (stereo not drawn), the survival was 37% (active).

With `Cc1ccc(S(=O)(=O)c2nc(-c3ccc(F)cc3)oc2SCC(=O)NC2CCCCC2)cc1`, the survival was 149% (inactive).

With `CCCc1nc2sc3c(N4CCCCC4)ncnc3c2c2c1CCCC2`, the survival is 12% (active).

With `CCOc1ccc(NC(=O)c2cc(S(=O)(=O)N3CCOCC3)ccc2F)cc1`, the survival was 89% (inactive).

`Cc1ccc(CSc2oc(-c3ccco3)nc2S(=O)(=O)c2ccc(C)cc2)cc1`: the survival is 62% (inactive).

With `CC(=O)c1ccc(N2CCN(C(=O)NCc3noc4ccc(C)cc34)CC2)cc1`, the survival was 45% (inactive).

In the case of `CCOC(=O)c1cc(-c2ccc(C)cc2)n(CC(=O)Nc2ccc(OC)cc2OC)c1C`, the survival was 97% (inactive).

For `CCCNC(=O)c1ccc2c(c1)nc(C)n2-c1cccc(C)c1`, the survival is 83% (inactive).

On to `CC(=O)Nc1ccc(NC(=O)c2oc3ccc4c(c3c2C)C(=O)CC(C)(C)O4)cc1`, for which the survival was 75% (inactive).

Regarding `COc1ccc(C)cc1NC(=O)C1CCN(S(=O)(=O)c2cccc3nonc23)CC1`, the survival was 108% (inactive).

Regarding `Cc1ccc2oc(-c3cccc(NC(=O)c4sc5c([N+](=O)[O-])cccc5c4Cl)c3)nc2c1`, the survival is 67% (inactive).

In the case of `Nc1c(C(=O)Nc2ccc(Cl)cc2F)sc2nc(-c3cccs3)ccc12`, the survival is 58% (inactive).

As to `COc1ccc(CNC(=O)CCCc2nnc3n(CCC(C)C)c(=O)c4sccc4n23)cc1`, the survival was 93% (inactive).

With `Cn1c(=O)oc2cc(S(=O)(=O)N3CCC(C(=O)N4CCN(c5ccccc5F)CC4)CC3)ccc21`, the survival was 80% (inactive).

In the case of `O=C(c1noc2c1CCCCC2)N1CCN(c2cccc(C(F)(F)F)c2)CC1`, the survival is 0% (active).

With `CN(Cc1ccccc1)S(=O)(=O)c1nnc(NC(=O)c2ccccc2Cl)s1`, the survival was 29% (active).

As to `CCOC(=O)c1c(-c2ccccc2)csc1NC(=O)c1nc(S(=O)(=O)CC)ncc1Cl`, the survival is 11% (active).

Regarding `Cc1ccc(CNC(=O)Cn2c(=O)ccc3cc(S(=O)(=O)N4CCC(C)CC4)ccc32)cc1`, the survival was 37% (active).

Consider `CCc1ccc(S(=O)(=O)c2nnn3c2nc(NCc2ccccc2)c2cc(Cl)ccc23)cc1`, for which the survival is 86% (inactive).

Consider `CC(=O)N1CCc2c(sc3nc(SCC(N)=O)n(-c4ccc(F)c(Cl)c4)c(=O)c23)C1`, for which the survival is 75% (inactive).

With `CCNC(=O)C1CCCN(c2nn3cc(-c4ccc(C)cc4)nc3s2)C1` (stereo not drawn), the survival was 74% (inactive).

Regarding `CC1=C(C(=O)Nc2ccccc2C)C(c2ccco2)n2ncnc2N1` (stereo not drawn), the survival is 101% (inactive).

In the case of `COc1ccc(CNC(=O)CSc2ncc3c(n2)-c2ccc(Cl)cc2N(Cc2ccccc2)S3(=O)=O)cc1`, the survival is 49% (inactive).

`Clc1ccccc1Cc1cn2cc(-c3ccccc3)nc2s1`: the survival is 63% (inactive).

With `Cc1ccc(-n2ncc(C(=O)NCc3ccccn3)c2C2CCN(C(=O)OC(C)(C)C)CC2)c(C)c1`, the survival was 63% (inactive).

In the case of `O=C(Nc1ccccc1F)c1ccc(-c2ccccc2)s1`, the survival was 81% (inactive).

As to `Cc1ccc2[nH]c(C)cc(=S)c2c1`, the survival is 45% (active).

As to `Brc1ccccc1-n1ncc2c1ncn1nc(Cc3ccccc3)nc21`, the survival was 74% (inactive).

For `Cc1cccc(-c2cc3nc(C)cc(NCCCn4ccnc4)n3n2)c1`, the survival was 88% (inactive).

With `CC(=O)Nc1c(C)nn(-c2ccccc2)c1N1CCC(C(=O)NCc2cccc(Cl)c2)CC1`, the survival was 84% (inactive).

For the compound `CCOC(=O)c1c(NC(=O)CSc2nc(-c3ccc(OC)cc3)cc(C(F)(F)F)n2)sc(C)c1C`, the survival was 68% (inactive).

Take `COc1ccc(-n2nnnc2C2CCN(S(=O)(=O)c3ccc(C)cc3)CC2)cc1`: the survival is 99% (inactive).

On to `CCc1nn2c(=O)c(S(=O)(=O)Nc3cccc(F)c3)c(C)nc2s1`, for which the survival is 70% (inactive).

With `COc1ccccc1CNC(=O)CCn1c(=O)c2ccccc2n(CC(=O)Nc2ccc(C)cc2Cl)c1=O`, the survival is 77% (inactive).

Regarding `COc1ccc(-c2nc(S(=O)(=O)c3ccccc3)c(N3CCC(C)CC3)o2)cc1`, the survival is 74% (inactive).

Consider `Cc1cc(C)cc(OCCOCCn2c(-c3ccc(Cl)cc3)nc3ccccc3c2=O)c1`, for which the survival was 43% (active).

Turning to `CCOC(=O)c1c(NC(=O)c2cc(=O)c3c(C)cc(C)cc3o2)sc2c1CCC2`, the survival was 61% (inactive).

In the case of `O=C(O)c1cccc(N2C(=O)c3cccnc3C2=O)c1`, the survival is 83% (inactive).

With `Cc1ccc(NC(=O)Cc2csc(C)n2)c(C)c1`, the survival was 40% (active).

For the compound `CCOC(=O)c1cc2c(=O)n3ccccc3nc2n(Cc2ccco2)c1=NC(=O)c1c(F)cccc1Cl`, the survival is 42% (inactive).

For `CCOC(=O)C1=C(CS(=O)(=O)c2ccc(Br)cc2)NC(=O)NC1c1ccccc1` (stereo not drawn), the survival was 80% (inactive).

As for `COc1ccccc1C(=O)n1nc(-c2ccccc2)nc1NCc1ccc(Cl)cc1`, the survival was 56% (inactive).

Consider `Cc1cc(Cl)ccc1NC(=O)Cn1nnc2sc(-c3ccccc3)cc2c1=O`, for which the survival is 106% (inactive).

As to `Cc1ccc(-c2nc3ncccc3o2)cc1NC(=O)c1ccc(-c2cccc(Cl)c2C)o1`, the survival is 56% (inactive).

For `COc1ccc(NC(=O)c2cc(-c3ccccc3F)no2)cc1`, the survival is 78% (inactive).

Take `COc1ccc(OC)c(CCNC(=O)C2=C(C)C(=O)OC23CCC(C)CC3)c1` (stereo not drawn): the survival is 86% (inactive).

`O=C(CSc1ncc2c(n1)-c1ccccc1N(Cc1ccc(F)cc1)S2(=O)=O)c1ccc(Cl)cc1`: the survival was 89% (inactive).

In the case of `COc1ccc(CCNC(=O)CCS(=O)(=O)c2cc(Br)cc3c2N(C(C)=O)CC3)cc1OC`, the survival is 53% (inactive).

`COc1ccccc1OCC(=O)NC1CC(=O)N(c2ccc3c(c2)OCCO3)C1` (stereo not drawn): the survival was 67% (inactive).

As to `Cc1cc(C)c(O)c(N)c1`, the survival was 39% (active).

Regarding `COc1ccccc1N1CCN(S(=O)(=O)CCNC(=O)c2cc(=O)c3ccccc3o2)CC1`, the survival is 87% (inactive).

Turning to `COc1cccc(C2C(C(=O)Nc3ccccc3)=C(C)Nc3nc(-c4ccccc4)nn32)c1` (stereo not drawn), the survival was 57% (active).

Consider `CCc1ccc(NC(=O)Cn2ccn(Cc3ccccc3OC)c(=O)c2=O)cc1`, for which the survival was 46% (active).

With `COc1ccc2oc(=O)c(C(=O)NCCc3c(C)[nH]c4c(Cl)cccc34)cc2c1`, the survival is 62% (inactive).

Regarding `CCNc1nc(Oc2ccc(=O)n(-c3ccccc3)n2)nc(N(C)C)n1`, the survival is 84% (inactive).

As for `O=C(CSc1nc(-c2ccco2)cc(C(F)(F)F)n1)Nc1ccccc1`, the survival is 102% (inactive).

As to `O=C(NCc1ccccc1Cl)c1ccc(CSCc2ccccc2Cl)o1`, the survival is 93% (inactive).

Consider `CCCSc1ncc(Cl)c(C(=O)Nc2sc3c(c2C(=O)NCC)CCCC3)n1`, for which the survival was 45% (active).

`O=C(CN1C(=O)CCn2nc(-c3ccccc3)cc21)NCc1ccc(Cl)cc1`: the survival was 0% (active).

In the case of `Clc1ccccc1-c1nnc(COc2ccccc2)o1`, the survival is 50% (inactive).

Turning to `COc1ccccc1NC(=O)CSc1oc(-c2ccccc2)nc1S(=O)(=O)c1ccccc1`, the survival is 145% (inactive).

With `CCOC(=O)CN1CCOCCN(CC(=O)OCC)CCOCC1`, the survival was 64% (inactive).

Turning to `Cc1ccc(-n2ncc(C(=O)N3CCN(c4ccccn4)CC3)c2C2CCN(C(=O)OC(C)(C)C)CC2)cc1`, the survival is 81% (inactive).

As for `CCOc1ccc(CN2CCN(S(=O)(=O)c3ccc(Cl)cc3)CC2)cc1`, the survival was 27% (active).

For `Cc1cccc(C(=O)Nc2sc3c(c2C(=O)NC(C)C)CCCC3)c1`, the survival was 46% (active).

`Cc1cc(C)c2c(=O)cc(C(=O)Nc3nc4ccc(F)cc4s3)oc2c1`: the survival is 61% (inactive).

For `Cc1ccc(NC(=O)C(Cc2ccccc2)NS(=O)(=O)c2cccc3nsnc23)c(C)c1` (stereo not drawn), the survival is 125% (inactive).

For `Cc1nc2ccn(Cc3cccnc3)c(=O)c2cc1C(=O)NCc1ccccc1`, the survival is 72% (inactive).

The record behind these values is PubChem BioAssay AID463173 (ICCB-Longwood Screening Facility, Harvard Medical School, 2010).
